This is a sample that favours compounds with a hit; in the whole collection about 4.1% have one here.
DAX1 inh-1 = inhibitors of DAX1 repression of SF-1 activated StAR promoter | HEK293T StAR-luciferase reporter, SF-1/DAX-1 repression relief | inhibition, % at 6.8 µM | hit rate 1.1% among 370,000;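 active means inhibition above the mean over all tested compounds plus 3 SD, cut at about 3.6% in these data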;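 further: 0% = DAX-1 cells with DMSO and 100% = cells lacking DAX-1 with DMSO; higher inhibition means more luminescence from relief of DAX-1 repression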
ssDAF12 agonist = activates DAF-12 receptor from parasite S. stercoralis; hit rate 1% among 370,000; HEK293 ssDAF-12/GRIP1 lit1-tk-luc reporter, luminescence; % of 3 µM dafachronic acid response; activation, % at 6.8 µM; AID 652126;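 active means activation above the mean over all tested compounds plus 3 SD, cut at about 0.9% in these data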;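 further: 0% = DMSO-only wells and 100% = 3 µM delta7-dafachronic acid wells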
DAX1 inh-2 = inhibits human nuclear receptor DAX1 | hit rate 0.99% among 340,000 | HEK293 Gal4-DAX1 luciferase reporter, luminescence | inhibition, % at 6.75 µM;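 active means inhibition above the mean over all tested compounds plus 3 SD, cut at about 4.2% in these data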;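 further: 0% = DAX1-transfected cells with DMSO and 100% = empty-vector control cells with DMSO; inhibition shows as a rise in luminescence from relieved DAX1 repression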
Target sequence (P51843 207-470 limits assumed): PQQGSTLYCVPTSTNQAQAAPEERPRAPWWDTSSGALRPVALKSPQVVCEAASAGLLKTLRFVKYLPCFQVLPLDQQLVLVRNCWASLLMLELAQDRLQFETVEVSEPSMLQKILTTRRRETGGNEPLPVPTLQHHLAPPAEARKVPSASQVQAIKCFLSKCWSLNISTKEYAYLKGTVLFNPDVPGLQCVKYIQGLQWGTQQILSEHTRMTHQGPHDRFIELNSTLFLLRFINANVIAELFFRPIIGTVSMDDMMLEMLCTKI
hcDAF-12 act = H. contortus DAF-12 activation, primary screen. HEK293 hcDAF-12 lit1-tk-luc reporter, luminescence; 0% DMSO, 100% Δ7-dafachronic acid. activation, % at 6.8 µM. hit rate 1.4% among 370,000. AID 652067;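 active means activation above the mean of all tested compounds plus 3 SD, cut at about 5.5% in these data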;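 further: 100% = response to 3 µM Δ7-dafachronic acid high control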
hgDAF12 agonist = activates the H. glycines DAF-12 receptor ligand-binding domain; HEK293 GAL4-hgDAF12 UAS-luciferase reporter, agonist luminescence; normalized to butyrate control; activation, % at 6.8 µM; hit rate 1.8% among 370,000; AID 687014;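 active means activation above a cutoff set at the mean of all screened compounds plus 3 SD, cut at about 10% in these data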;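 further: 0% = DMSO wells and 100% = sodium butyrate wells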
hgDAF12 ag = hgDAF-12 agonism, confirmation assay; hit rate 80% among 3,300; HEK293 GAL4-hgDAF12 luciferase reporter, agonist mode; percent of butyrate response; AID 743050; activation, % at 6.8 µM; shares compounds with hgDAF12 agonist;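 active means mean activation over triplicate wells above the hit cutoff derived from the earlier primary screen, cut at about 11% in these data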;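 further: 0% = DMSO low control and 100% = 2 mM sodium butyrate high control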
LXRb DAF12 ctr = activates human LXR-beta, counter-screen for DAF-12 agonists; shares compounds with hgDAF12 agonist; HEK293 Gal4-LXR luciferase reporter, 24 h; activation, % at 6.8 µM; 3,300 tested, under 10 active; AID 743051;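 active means mean activation of the triplicate above a set limit carried over from the primary screen, none filed active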
Active calls of the source: *; x = not tested or not shown.

SMILES	DAX1 inh-1	ssDAF12 agonist	DAX1 inh-2	hcDAF-12 act	hgDAF12 agonist	hgDAF12 ag	LXRb DAF12 ctr
COc1ccc(-c2cn3nc(SCC(=O)NC4CCCCC4)ccc3n2)cc1	2	0	2	4	15*	15*	1
S=C(Nc1ccccc1I)OC1CCC12CCC(c1ccccc1)CC2 (stereo not drawn)	x	-1	x	0	-1	x	x
Cc1cc(C)nc(NC(=S)NC(=O)c2ccccc2)n1	0	0	2	0	1	x	x
Cc1cc(C)nc(/N=C(\N)N2CCCCCC2)n1	0	-2	0	-1	3	x	x
Cc1ccccc1NC(=O)C1COc2ccccc2O1 (stereo not drawn)	0	0	2	0	2	x	x
Cc1ccc(C)c(-n2nnc3ccccc3c2=O)c1	-5	-1	0	1	-1	x	x
Brc1ccc(-c2csc(N3CCOCC3)n2)cc1	4.1*	0	7.5*	3	19*	11*	1
Cc1cccc(NC(=O)c2ccc3c(c2)OCCO3)c1	2	-1	-3	5	17*	18*	1
CC(=O)Nc1ccc(/C=C/COC(C)=O)cc1C	x	-1	x	1	0	x	x
O=C(Nc1ccccc1)c1ccc(CSc2ncccn2)cc1	3	0	1	4	16*	17*	1
Cc1ccc(S(=O)(=O)NC(C(=O)OCC(=O)NC2CCS(=O)(=O)C2)C(C)C)cc1 (stereo not drawn)	1	-1	-1	0	-1	x	x
C#CC1(NC(=S)Nc2cccc(OC)c2)CCCCC1	1	0	2	2	15*	1	0
CCn1cc(CNC(=O)c2ccc3nc(Cc4ccccc4F)oc3c2)cn1	-1	-1	-1	-1	0	x	x
CCc1ccc(NC(=S)N2CCN(C)CC2)cc1	3	-1	1	4	0	x	x
COC(=O)[C@]12C[C@H](CC(=O)NCc3ccccc3)C(=O)N(Cc3ccco3)C1=C[C@H](COCc1ccccc1)O[C@@H]2C	-1	0	x	0	2	x	x
O=C(COc1cc(Cl)c(Cl)cc1Cl)Nc1cccc(O)c1	1	0	3	5	17*	18*	1
COc1ccccc1/C=N\N=C(\N)c1ccccn1	3.9*	1.1*	0	6.0*	13*	14*	1
Cc1ccc(Cc2c(-c3ccc(C)cc3)nc3ccc(Br)cn23)cc1	3	0	3	5	9	x	x
C[C@H]1CCCN1c1cccc2c1S(=O)(=O)N(C1CC1)CCCO2	-1	-1	x	0	-1	x	x
CCOC(=O)[C@@]12CCC3=C1N(CCC3)C(=O)[C@H](CC(=O)N1CCSCC1)C2	0	-1	x	-2	2	x	x
O=C(Nc1cnc2ccccn2c1=O)c1ccc(Cl)cc1Cl	4.4*	0	0	5	16*	5	0
O=C(c1ccco1)N1CCc2ccccc21	3	-1	1	3	14*	8	0
COC(=O)c1ccn(Cc2ccccc2Cl)n1	3	-1	1	1	14*	9	0
Cc1sc(NC(=S)Nc2ccc(F)cc2)c(C(N)=O)c1C	0	-1	0	2	1	x	x
C/C(=N\O)c1ccc(N2C(=O)C3CC=C(Cl)CC3C2=O)cc1 (stereo not drawn)	4	0	5.0*	4	14*	15*	1
SMILES	DAX1 inh-1	ssDAF12 agonist	DAX1 inh-2	hcDAF-12 act	hgDAF12 agonist	hgDAF12 ag	LXRb DAF12 ctr
O=C(Nc1ccccn1)c1cc(-c2ccc(Cl)s2)nc2ccccc12	-2	-1	-1	0	2	x	x
CCCCOCCCNC(=O)C[C@H]1C[C@@]2(C(=O)OC)C(=C[C@H](C3CCCC3)O[C@@H]2C)N(Cc2cccc3ccccc23)C1=O	0	-1	x	-1	0	x	x
CC1CCCCN1CCCNC(=O)c1ccc2nc(N3CCCCC3)sc2c1 (stereo not drawn)	4.0*	1.4*	1	3	14*	12*	0
N/C(=N\NC(=O)c1cccs1)c1cc2cc(Cl)ccc2oc1=O	3	-2	0	5	19*	2	0
C=CCN1C(=O)[C@@H](CC(=O)N2CCOCC2)[C@]2(C(=O)OC)CCCCC=C12	0	-1	x	0	3	x	x
c1ccc(C2=Nc3ccccc3NC(c3ccccc3)C2)cc1 (stereo not drawn)	3	0	3	1	14*	15*	0

High-throughput results: PubChem, The Scripps Research Institute Molecular Screening Center
